Ub-GFP proteasome = proteasome inhibitors stabilizing ubiquitin-GFP reporter. Ubiquitin-GFP reporter cells, proteasome inhibition, GFP fluorescence; response scale: untreated = 0%, 10 µM MG-132 = 100%. AID 526. 67,000 tested, under 10 active. Potency, µM (doses to about 45.9 µM), for the others: at the highest dose activation (GFP accumulation), actives largely listed as activators; active means well fitted activation curve with a large enough effect, not every such curve was filed as active; inconclusive means small, poorly fitted or top-dose-only effect, or another doubt; inactive means no such curve, though single readings can be large or run the other way
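GFP accumulation read-out: laser plate cytometry counting ubiquitin(G76V)-GFP-expressing U2OS cells after 4 hr compound exposure at 37 °C. Titrations spanned 46 uM to 2.9 nM; 0% = basal, 100% = 10 uM MG-132; concentration-response curves fitted.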
USP2a inh = blocks human ubiquitin-specific protease USP2a. O75604. Potency, µM (top dose mostly 38.3 µM), for inactives: top-dose activity change, negative = inhibition, most hits filed as inhibitors. hit rate 0.1% among 60,000. USP2a enzymatic assay, qHTS inhibition; further: nearly all actives have a fitted effect of over 60% in size
Target sequence (O75604 whole entry, looked up): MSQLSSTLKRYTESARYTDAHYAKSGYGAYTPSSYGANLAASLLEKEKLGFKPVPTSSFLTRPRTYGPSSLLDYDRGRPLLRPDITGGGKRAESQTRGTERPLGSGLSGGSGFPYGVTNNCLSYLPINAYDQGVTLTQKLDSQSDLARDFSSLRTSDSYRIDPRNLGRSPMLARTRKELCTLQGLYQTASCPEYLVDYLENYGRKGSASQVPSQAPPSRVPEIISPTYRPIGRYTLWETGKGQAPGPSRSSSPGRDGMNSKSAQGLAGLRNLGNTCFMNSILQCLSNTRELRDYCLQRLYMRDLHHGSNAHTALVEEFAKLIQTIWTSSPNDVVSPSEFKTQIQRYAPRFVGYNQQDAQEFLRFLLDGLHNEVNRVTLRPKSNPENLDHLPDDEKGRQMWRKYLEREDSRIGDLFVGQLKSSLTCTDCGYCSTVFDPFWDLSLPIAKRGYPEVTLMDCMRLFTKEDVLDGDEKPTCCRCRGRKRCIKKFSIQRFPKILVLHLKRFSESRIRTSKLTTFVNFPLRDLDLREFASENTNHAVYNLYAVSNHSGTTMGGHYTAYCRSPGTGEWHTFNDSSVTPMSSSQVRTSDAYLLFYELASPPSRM
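Coupled readout: USP2-cleaved Ub-PLA2 (20nM final) turns over NBD C6-HPC (20uM final), Ex 460nm/Em 535nm after 2.5 h, time-zero read flagging artifacts. Enzyme (20nM final, pH 8.0 Tris) given 30 min RT with compound first; NEM defines full inhibition.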
TSHR ag = activates the human thyroid stimulating hormone receptor | P16473 | HEK293-CNG-TSHR cells (CNG channel as cAMP sensor), membrane potential dye, cAMP | Potency, µM (top dose mostly 57.1 µM), for the others: at the top dose activation, most hits filed as activators | hit rate 0.48% among 73,000 | AID 926; active means well fitted activation curve with a large enough effect in the main read-out, with a control signal flat, not every such curve was filed as active; inconclusive means small, poorly fitted or top-dose-only effect, or a change in a side signal; inactive means no such curve, though single readings can be large or run the other way; % of control where 0% means no effect;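 further: the control signal comes from parental cells without the receptor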
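HEK 293 cells stably expressing TSHR and a cAMP-gated CNG channel; parental CNG-only cells as counterscreen. Cells preloaded 60 min with membrane potential dye plus 100 uM RO 20-1724, then compound 30 min; fluorescence read at 590 nm.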
HEK293 cAMP cs = raises cAMP in parental HEK293 cells, TSHR agonist counter-screen; parental HEK293 CNG cAMP sensor, membrane potential fluorescence; Potency, µM (doses to about 57.1 µM), without a hit: at the top dose activation, hits mostly activators; hit rate 2.5% among 73,000; AID 938; further: % of control where 0% means no effect; nearly all actives have a fitted effect of over 55% in size
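Parental HEK 293 cells stably expressing a modified CNG channel (no TSHR) report cAMP rise as membrane depolarization. Membrane potential dye with 100 uM RO 20-1724 was loaded for 60 min at room temperature, then compound added for 30 min; fluorescence read at 590 nm.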
GBA activity = alters purified human glucocerebrosidase activity; P04062; purified enzyme, resorufin glucoside fluorescence (screen aimed at inhibitors), 20 min; Potency, µM; hit rate 1.1% among 48,000; AID 360; in the data active means potency below about 15 µM; inconclusive means mostly about 16 µM to 33 µM;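 further: the screen sought inhibitors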
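Wild-type enzyme at 0.2 nM final in 50mM citric acid/KH2PO4, 10mM sodium taurocholate, 0.01% tween-20, pH 5.9, with resorufin beta-D-glucopyranoside at 30 uM final. Compounds titrated, 20 min at RT, red fluorescence read; AC50 from titration.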
Bst PK mod = pyruvate kinase (B. stearothermophilus) modulation | purified pyruvate kinase, luminescence ATP production; ribose 5-phosphate activator present at AC10 | Potency, µM | hit rate 1.2% among 51,000 | AID 361; in the data active means potency below about 11 µM; inconclusive means mostly about 12 µM to 25 µM;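 the screen sought inhibitors and activators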;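 further: scaled between full activation by ribose 5 phosphate and full inhibition by luteolin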
* = called active by the depositor; [ ] = another dose, or the depositor's remark. An excerpt weighted towards active compounds, which were near 4.1% of everything screened. Unless noted, the call rests on the fitted dose curve; in most records, active means well fitted curve in the direction sought with a large enough effect; inconclusive means small, poorly fitted or top-dose-only effect, or another doubt; inactive means no such curve, though single readings can be large; an effect the other way counts as inactive or inconclusive. Potency means the concentration at half of the fitted maximal effect.

Screening Cc1sc(NC(=O)CSc2nnc(COc3ccccc3)n2C)c(C#N)c1C returned Ub-GFP proteasome -4%, USP2a inh 2%, TSHR ag inconclusive, HEK293 cAMP cs 6.3µM*, GBA activity >77 and Bst PK mod >57.
Screening O=C1CCC(C(=O)Nc2cccc3ccccc23)N1 (centres undefined) returned Ub-GFP proteasome 2%, USP2a inh -7%, TSHR ag -6%, HEK293 cAMP cs 0%, GBA activity >77 and Bst PK mod >57.
For O=C(NCc1nc2ccccc2[nH]1)c1ccc(Cl)c(S(=O)(=O)N2CCCC2)c1 the results were Ub-GFP proteasome 0%, USP2a inh 25%, TSHR ag 1%, HEK293 cAMP cs 3%, GBA activity >77 and Bst PK mod >57.
`COC(=O)c1nnn(-c2nonc2N)c1CSc1ccccn1` gave Ub-GFP proteasome 4%, USP2a inh inconclusive, TSHR ag inconclusive, HEK293 cAMP cs 32µM* and GBA activity >77.
Screening CN(C)c1nc2c(Br)c(Br)c(Br)c(Br)c2[nH]1 returned USP2a inh -2%.
O=C(COC(=O)C1CCCCC1C(=O)N1CCc2ccccc21)NCc1ccco1 (centres undefined) was read as Ub-GFP proteasome -2%, USP2a inh 25%, TSHR ag inconclusive, HEK293 cAMP cs 20µM* and Bst PK mod >57.
COc1ccc2nc(C)cc(SCC(=O)O)c2c1 was read as Ub-GFP proteasome -4%, USP2a inh -7%, TSHR ag -3%, HEK293 cAMP cs 3%, GBA activity >77 and Bst PK mod >57.
`COc1ccccc1-c1cc(C(=O)NCc2ccccc2)no1` gave Ub-GFP proteasome 0%, USP2a inh -18%, TSHR ag -3%[11.4 µM], HEK293 cAMP cs 15% and Bst PK mod >57.
`O=C(O)/C(Cc1cn[nH]n1)=N\O` gave Ub-GFP proteasome 4%[9.17 µM], TSHR ag 0%[11.4 µM] and HEK293 cAMP cs 10%[11.4 µM].
`O=C(c1ccco1)N1CCC(c2nc(-c3ccc(F)cc3)no2)CC1` gave Ub-GFP proteasome 2%, USP2a inh 0%, TSHR ag inconclusive, HEK293 cAMP cs 20µM*, GBA activity >77 and Bst PK mod >57.
`CCn1c(SCc2nc(-c3ccccc3)no2)nc2ccccc21` gave Ub-GFP proteasome 10%, TSHR ag 32µM* and HEK293 cAMP cs 26%.
`Clc1ccc(CSC2=NCCN2)cc1Cl` gave Ub-GFP proteasome -6%[9.17 µM], TSHR ag -4%[11.4 µM] and HEK293 cAMP cs 0%[11.4 µM].
For COc1ncc2ncc(=O)n(C)c2n1 the results were Ub-GFP proteasome 8%, USP2a inh 8%, TSHR ag -4% and HEK293 cAMP cs 14%.
For CCOC(=O)CSc1nc2ccccc2c(=O)n1CC1CCCO1 (centres undefined) the results were Ub-GFP proteasome 0%, USP2a inh 0%, TSHR ag inconclusive, HEK293 cAMP cs 16µM*, GBA activity >77 and Bst PK mod >57.
`COc1ccc2cc3cc(C(=O)NCCN4CCN(Cc5ccccc5)CC4)oc3nc2c1` gave Ub-GFP proteasome -13%, USP2a inh 39%, TSHR ag inconclusive, HEK293 cAMP cs inconclusive, GBA activity >77 and Bst PK mod inconclusive.
`O=C(c1ccc(N2CN(C(=O)c3ccco3)c3nc4ccccc4nc32)cc1)N1CCOCC1` gave Ub-GFP proteasome -3%, USP2a inh 25%, TSHR ag 1.3µM*, HEK293 cAMP cs -3% and GBA activity >77.
Screening CCCCOc1ccc(C(=O)Nc2ccncc2)cc1 returned Ub-GFP proteasome -3%, USP2a inh 7%, TSHR ag 29%, HEK293 cAMP cs 28% and GBA activity 6.2*.
For CCOC(=O)N1CC=C2C(C#N)=C(N)C(C#N)(C#N)[C@H](c3ccccc3OCC)[C@H]2C1 the results were USP2a inh -10%, TSHR ag inconclusive, HEK293 cAMP cs inconclusive, GBA activity 8.5* and Bst PK mod >57.
